Structures are written as SMILES. In all, about 350,000 compounds went through this assay and about 840 (0.24%) were called active. Cut-off read from the data, not from the text of the source: active = inhibition above about 10%; inactive = the rest. The entries come from a sample that favours actives as a whole.

As a reminder, the inhibition is the drop in the measured response relative to a control, in per cent.

In this assay the target is Toxin B (Clostridioides difficile) (UniProt P18177). Briefly: TcdB glycohydrolase inhibitors, primary screen, biochemical, single point, plate reader (AID 652162). Conditions: TcdB glycohydrolase enzymatic assay, at 9.99 µM, active compounds read high.
Toxin B (Clostridioides difficile), sequence (P18177 whole entry, looked up): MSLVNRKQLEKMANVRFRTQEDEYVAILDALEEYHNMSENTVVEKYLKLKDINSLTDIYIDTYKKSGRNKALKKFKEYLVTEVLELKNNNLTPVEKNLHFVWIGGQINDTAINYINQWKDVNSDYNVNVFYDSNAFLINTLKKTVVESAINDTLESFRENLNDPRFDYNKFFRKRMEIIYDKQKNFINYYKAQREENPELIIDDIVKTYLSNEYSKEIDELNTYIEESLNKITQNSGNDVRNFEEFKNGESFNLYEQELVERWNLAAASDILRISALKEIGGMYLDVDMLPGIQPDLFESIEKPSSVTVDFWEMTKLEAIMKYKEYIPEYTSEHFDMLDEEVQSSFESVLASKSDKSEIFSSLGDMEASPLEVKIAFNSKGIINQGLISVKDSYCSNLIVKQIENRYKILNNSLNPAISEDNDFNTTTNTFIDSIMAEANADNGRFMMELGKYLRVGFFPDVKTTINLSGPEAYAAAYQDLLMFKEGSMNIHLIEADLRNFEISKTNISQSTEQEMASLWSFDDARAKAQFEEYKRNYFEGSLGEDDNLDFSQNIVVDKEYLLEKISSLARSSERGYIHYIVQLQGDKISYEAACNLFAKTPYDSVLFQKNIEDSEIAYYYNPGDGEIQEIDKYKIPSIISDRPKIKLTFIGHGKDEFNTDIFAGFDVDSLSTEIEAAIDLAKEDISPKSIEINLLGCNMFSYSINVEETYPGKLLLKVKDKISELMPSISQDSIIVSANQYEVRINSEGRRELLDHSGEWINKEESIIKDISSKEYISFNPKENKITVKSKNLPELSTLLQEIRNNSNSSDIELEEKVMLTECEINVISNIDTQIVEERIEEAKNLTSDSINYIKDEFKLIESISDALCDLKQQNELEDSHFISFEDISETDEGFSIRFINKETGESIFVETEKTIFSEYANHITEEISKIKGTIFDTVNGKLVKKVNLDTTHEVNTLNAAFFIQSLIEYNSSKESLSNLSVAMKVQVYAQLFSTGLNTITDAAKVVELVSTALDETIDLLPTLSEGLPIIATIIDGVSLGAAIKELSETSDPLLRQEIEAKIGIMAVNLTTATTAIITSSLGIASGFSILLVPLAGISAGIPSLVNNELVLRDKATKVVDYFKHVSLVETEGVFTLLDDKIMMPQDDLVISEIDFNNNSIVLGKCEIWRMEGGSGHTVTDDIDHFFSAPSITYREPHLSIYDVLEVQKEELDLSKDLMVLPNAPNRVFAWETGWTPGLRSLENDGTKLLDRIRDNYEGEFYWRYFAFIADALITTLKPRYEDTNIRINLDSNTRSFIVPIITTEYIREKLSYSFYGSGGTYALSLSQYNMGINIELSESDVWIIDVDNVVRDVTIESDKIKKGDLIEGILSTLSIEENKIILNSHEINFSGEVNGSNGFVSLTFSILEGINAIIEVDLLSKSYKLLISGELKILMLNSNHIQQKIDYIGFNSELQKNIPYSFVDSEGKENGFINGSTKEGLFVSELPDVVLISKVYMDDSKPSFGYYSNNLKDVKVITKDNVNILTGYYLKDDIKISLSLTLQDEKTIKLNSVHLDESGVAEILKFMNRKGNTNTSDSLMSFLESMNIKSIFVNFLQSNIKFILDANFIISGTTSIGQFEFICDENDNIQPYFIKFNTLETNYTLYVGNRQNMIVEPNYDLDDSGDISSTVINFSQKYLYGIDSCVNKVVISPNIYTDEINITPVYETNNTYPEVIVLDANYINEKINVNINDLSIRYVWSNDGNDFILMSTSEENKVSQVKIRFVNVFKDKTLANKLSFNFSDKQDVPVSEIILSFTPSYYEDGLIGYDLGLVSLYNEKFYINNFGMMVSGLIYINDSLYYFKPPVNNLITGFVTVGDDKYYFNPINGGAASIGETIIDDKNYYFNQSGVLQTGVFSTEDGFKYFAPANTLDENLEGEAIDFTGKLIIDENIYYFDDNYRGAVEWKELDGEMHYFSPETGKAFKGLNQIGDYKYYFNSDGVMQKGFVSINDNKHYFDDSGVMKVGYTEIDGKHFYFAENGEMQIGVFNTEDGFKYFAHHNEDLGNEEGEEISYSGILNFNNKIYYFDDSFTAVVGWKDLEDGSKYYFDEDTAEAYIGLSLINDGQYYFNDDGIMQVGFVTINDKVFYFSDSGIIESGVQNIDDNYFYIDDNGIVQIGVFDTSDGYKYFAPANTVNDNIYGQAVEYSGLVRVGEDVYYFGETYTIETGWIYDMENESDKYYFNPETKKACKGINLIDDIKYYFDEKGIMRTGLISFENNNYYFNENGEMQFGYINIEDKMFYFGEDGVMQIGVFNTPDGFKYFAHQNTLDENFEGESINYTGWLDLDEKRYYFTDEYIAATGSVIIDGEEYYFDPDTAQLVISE
`O=C(C[C@@H]1C[C@@H]2c3cc(NS(=O)(=O)c4ccc(F)cc4)ccc3O[C@@H]2[C@H](CO)O1)NCc1cc(F)ccc1F`: the inhibition was -0.254% (inactive). Next, `Cc1nonc1C(=O)N/N=C/c1ccc(O)cc1`: 5.9% (inactive); `CN1CCN(/N=C/c2c[nH]c3ccccc23)CC1`: 12.7% (active); `CN(C)c1ccc(-c2nnc(-c3cccnc3)o2)cc1`: 0.383% (inactive). Next, `CO[C@@H]1CN(C)C(=O)c2cc(NC(=O)C3CC3)ccc2OC[C@H](C)N(C(=O)c2ccccc2F)C[C@H]1C`: 0.856% (inactive).

Consider `CC(C)NC(=O)Nc1ccc2c(c1)C(=O)N([C@@H](C)CO)C[C@H](C)[C@@H](CN(C)C)O2`, for which the inhibition is 0.811% (inactive). Next, `CC(C)CC#Cc1cnc2c(c1)C(=O)N([C@@H](C)CO)C[C@@H](C)[C@@H](CN(C)C(=O)c1cccnc1)O2`: -0.559% (inactive); `CC(OC(=O)c1cccnc1Cl)C(=O)NC1CCCCC1` (stereo not given): 15.9% (active); `COc1cccc(-n2c(=S)sc3c(=O)n(-c4ccccc4OC)c(SCC4OCCO4)nc32)c1`: 1.51% (inactive). For `CCCNC(=O)C[C@H]1C[C@@H]2c3cc(NC(=O)NC4CCCC4)ccc3O[C@@H]2[C@@H](CO)O1`, the inhibition is -0.087% (inactive). The value for `COc1ccccc1N1CC(O)=C(c2nc3ccccc3s2)C1=N` was 14.9% (active); that for `CNC[C@H]1Oc2ncc(-c3ccccc3C)cc2C(=O)N([C@@H](C)CO)C[C@@H]1C` was 0.537% (inactive); that for `C/C(=N\NC(=O)COc1c(C)cccc1C)c1cccs1` was 0.614% (inactive).

Consider `O=C(OCC(=O)N1CCOCC1)c1ccc(N2CCOCC2)c([N+](=O)[O-])c1`, for which the inhibition was 0.627% (inactive). In the case of `Cc1ccccc1S(=O)(=O)NCC[C@@H]1CC[C@H](NC(=O)C2CCCCC2)[C@@H](CO)O1`, the inhibition is 0.652% (inactive).

`CCOC(=O)C1=CC[C@@H](c2ccncc2)N(S(=O)(=O)c2ccc(C)cc2)C1`: the inhibition is 3.35% (inactive).

`COc1cc(/C=C2\C(=N)N3N=C(CC(=O)N4CCOCC4)SC3=NC2=O)cc(OC)c1OC`: the inhibition was 0.211% (inactive). In the case of `COc1cccc(NC(=O)N[C@@H]2C=C[C@H](CC(=O)NCc3ccccn3)O[C@H]2CO)c1`, the inhibition is -0.684% (inactive).

Turning to `CO[C@H]1O[C@H](CO)[C@@H](OC(=O)Nc2ccc(C(F)(F)F)cc2)[C@H](OC(=O)Nc2ccc3c(c2)OCO3)[C@H]1OC(=O)Nc1ccc2c(c1)OCO2`, the inhibition was 0.426% (inactive). The value for `CNC[C@H]1Oc2cc(-c3ccc(C(=O)N(C)C)cc3)ccc2S(=O)(=O)N([C@@H](C)CO)C[C@@H]1C` was -0.097% (inactive); that for `COC(=O)Cc1nnn2c1[C@H](C)[C@@H](OC)c1cc(Br)ccc1-2` was 0.213% (inactive). Consider `Cn1c(=O)[nH]c(=O)c2c1[nH]c(=S)n2Cc1ccccc1`, for which the inhibition is 20.2% (active).

`CNC[C@H]1OCCCC[C@@H](C)Oc2ccc(NS(C)(=O)=O)cc2C(=O)N([C@@H](C)CO)C[C@H]1C`: the inhibition was 0.355% (inactive). Next, `C[C@@H]1CN([C@H](C)CO)C(=O)c2cc(NS(=O)(=O)c3ccc(Cl)cc3)ccc2O[C@@H](C)CCCCO[C@H]1CN(C)Cc1ccccc1`: -0.656% (inactive); `CCC(=O)N(C)C[C@H]1Oc2cc(/C=C/c3ccccc3)ccc2S(=O)(=O)N([C@H](C)CO)C[C@H]1C`: 0.008% (inactive). Turning to `COc1cccc2cc(/C(C)=N/NC(=O)c3ccco3)oc12`, the inhibition was 14% (active). The value for `COCCNC(=O)[C@@H]1[C@@H](CO)[C@@H]2Cn3c(ccc(-c4ccccc4F)c3=O)[C@@H]2N1C(=O)C1CC1` was -1.01% (inactive); that for `CC(C)NC(=O)N1[C@H](CO)[C@H](c2ccccc2)C12CN(C(=O)Cc1ccccc1)C2` was -9.73% (inactive). Next, `COc1ccccc1CNC(=O)C[C@@H]1CC[C@H]2[C@@H](COc3ccc(NS(=O)(=O)c4ccc(C)cc4)cc3C(=O)N2C)O1`: 0.867% (inactive). Consider `O=C(Nc1cnccn1)c1cccnc1`, for which the inhibition is 1.15% (inactive).

With `S=C(NCc1ccco1)Nc1ccc2c(c1)OCCO2`, the inhibition is -0.084% (inactive). Regarding `Cc1noc(C)c1NC(=O)N[C@@H]1CC[C@H](CC(=O)Nc2ccccc2)O[C@H]1CO`, the inhibition is 2.14% (inactive).

For the compound `C[C@H]1CN([C@@H](C)CO)C(=O)Cc2cc(NC(=O)Cn3cnnn3)ccc2O[C@H]1CN(C)CC1CC1`, the inhibition was 0.02% (inactive). Turning to `O=C(C[C@H]1CC[C@H]2[C@@H](COC[C@H](O)CN2C(=O)c2ccccc2F)O1)NCc1ccccc1`, the inhibition was 0.135% (inactive). Next, `C[C@@H]1CN([C@H](C)CO)C(=O)c2cccc(NS(=O)(=O)c3ccc(F)cc3)c2O[C@@H]1CN(C)C(=O)Nc1ccc(C(F)(F)F)cc1`: 0.036% (inactive); `COCCN(C(=O)C(C)C)c1nnc(-c2ccc(C(C)(C)C)cc2)s1`: 10.1% (active); `CN1C(=O)c2cc(NC(=O)c3ccccc3)ccc2OC[C@@H]2O[C@H](CC(=O)NCC3CC3)CC[C@@H]21`: 0.093% (inactive). For the compound `COc1ccc(Cl)cc1-n1c(=S)sc2c(=O)n(-c3ccc(F)cc3)c(SCC(=O)O)nc21`, the inhibition was 20.5% (active). As to `O=C(COc1ccc([N+](=O)[O-])cc1Cl)Nc1ccc2[nH]c(=O)[nH]c2c1`, the inhibition was 0.327% (inactive). `COc1cccc2cc(C(N)=O)/c(=N\NC(=O)c3ccccc3)oc12`: the inhibition was -0.164% (inactive). For `O=C(C[C@@H]1C[C@@H]2c3cc(NC(=O)c4ccc5c(c4)OCO5)ccc3O[C@@H]2[C@@H](CO)O1)NCc1ccc(Cl)cc1`, the inhibition is 1.53% (inactive). As for `O=C(NC1CCN(C(=S)Nc2ccc(Cl)cc2)CC1)C1CCCCC1`, the inhibition was -0.645% (inactive). For the compound `CCC(=O)N1C[C@@H](C)[C@H](OC)CN(C)C(=O)c2ccc(NC(=O)COC)cc2OC[C@@H]1C`, the inhibition was -0.964% (inactive).

Take `C[C@H](O)C#Cc1ccc([C@@H]2[C@@H](CO)N3CCCCN(C(=O)c4ccncc4)C[C@@H]23)cc1`: the inhibition is 0.304% (inactive). For the compound `COc1ccccc1-c1cnc2c(c1)C(=O)N([C@H](C)CO)C[C@H](C)[C@H](CN(C)C(=O)CN(C)C)O2`, the inhibition is 0.748% (inactive).
